Screening results deposited in PubChem BioAssay by National Center for Advancing Translational Sciences (NCATS).
Sfp inh: Sfp phosphopantetheinyl transferase inhibition | Potency, µM, for inactives: largest response in the series, negative = inhibition, hits mostly inhibitors | 3.5% of 310,000 active | Q9F4F7 | Biochemical Sfp PPTase activity, qHTS | AID 1490;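 note: the enzyme is Sfp with the accession as filed and its product quenches rhodamine fluorescence; 0% = enzyme reaction without inhibitor and -100% = no enzyme wells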
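After 15 min at room temperature with compound, 15 nM Sfp received 5 uM rhodamine-CoA plus 12.5 uM BHQ-2-ybbR (50 mM Hepes pH 7.6, 10 mM MgCl2). Rate came from the fluorescence difference over 30 min, ex 525/em 598 nm.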
JMJD2A Tudor inh: JMJD2A Tudor domain (human) inhibition; AlphaScreen JMJD2A-Tudor / H3K4me3 peptide binding; O75164; Potency, µM (top dose mostly 114 µM), for inactives: at the highest dose activity change, negative = inhibition, actives largely listed as inhibitors; AID 504339; 4.4% of 390,000 active; note: % is set by controls: 0 for no effect and ±100 for the full control effect; nearly all actives have a fitted effect of over 50% in size
G9a block: G9a (human) methyltransferase inhibition; Q96KQ7; G9a H3K9 monomethylation, AlphaScreen, 2 h; Potency, µM (top dose mostly 102 µM), without a hit: at the top dose activity, negative = inhibition, actives largely listed as inhibitors; 8.8% of 350,000 active; note: % is set by controls: 0 for no effect and ±100 for the full control effect; nearly all actives have a fitted effect of over 75% in size
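Enzyme 20 nM + cpd, 15 min RT; add b-H3K9 pep 500 nM / SAM 20 uM; 2 h RT; anti-H3K9me1 Ab 0.5 ug/mL + SA donor / anti-rabbit acceptor beads 20 ug/mL each, 10 min; AlphaScreen read.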
HP1b binding inh: blocks HP1-beta chromodomain binding to methylated histone tails. Potency, µM (top dose mostly 114 µM), inactives show at the top dose activity change, negative = inhibition, usual class: inhibitors. 0.56% of 390,000 active. AlphaScreen HP1-beta / biotin-H3K9me3 peptide binding; note: nearly all actives have a fitted effect of over 70% in size
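AlphaScreen: HP1-beta (50 nM) preformed 30 min with biotin-H3(1-18)K9me3 peptide (50 nM) in PBS pH 7.4, 0.01% Tween-20. Compound added for 30 min at RT, then streptavidin donor/nickel chelate acceptor beads (10 ug/mL) for 30 min.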
BAZ2B block: BAZ2B (human) inhibition. Potency, µM (top dose mostly 114 µM), for inactives: top-dose activity change, negative = inhibition, most hits filed as inhibitors. Q9UIF8. AID 504333. AlphaScreen BAZ2B-H3K14Ac peptide displacement. 4.4% of 360,000 active; note: % is set by controls: 0 for no effect and ±100 for the full control effect; nearly all actives have a fitted effect of over 60% in size
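AlphaScreen luminescence quantifies BAZ2B engagement of H3K14Ac peptide; the protein and biotinylated peptide are both at 50 nM final, buffer PBS pH 7.4 with 0.01% Tween-20, all steps at room temperature.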
L3MBTL1 block: inhibitors of human L3MBTL1. Q9Y468. AlphaScreen L3MBTL1–H3K9me1 peptide binding. Potency, µM (highest dose often 57.1 µM), inactives show at the highest dose activity, negative = inhibition, actives largely listed as inhibitors. 0.66% of 230,000 active; note: % is set by controls: 0 for no effect and ±100 for the full control effect; nearly all actives have a fitted effect of over 60% in size
Target sequence (Q9Y468 whole entry, looked up): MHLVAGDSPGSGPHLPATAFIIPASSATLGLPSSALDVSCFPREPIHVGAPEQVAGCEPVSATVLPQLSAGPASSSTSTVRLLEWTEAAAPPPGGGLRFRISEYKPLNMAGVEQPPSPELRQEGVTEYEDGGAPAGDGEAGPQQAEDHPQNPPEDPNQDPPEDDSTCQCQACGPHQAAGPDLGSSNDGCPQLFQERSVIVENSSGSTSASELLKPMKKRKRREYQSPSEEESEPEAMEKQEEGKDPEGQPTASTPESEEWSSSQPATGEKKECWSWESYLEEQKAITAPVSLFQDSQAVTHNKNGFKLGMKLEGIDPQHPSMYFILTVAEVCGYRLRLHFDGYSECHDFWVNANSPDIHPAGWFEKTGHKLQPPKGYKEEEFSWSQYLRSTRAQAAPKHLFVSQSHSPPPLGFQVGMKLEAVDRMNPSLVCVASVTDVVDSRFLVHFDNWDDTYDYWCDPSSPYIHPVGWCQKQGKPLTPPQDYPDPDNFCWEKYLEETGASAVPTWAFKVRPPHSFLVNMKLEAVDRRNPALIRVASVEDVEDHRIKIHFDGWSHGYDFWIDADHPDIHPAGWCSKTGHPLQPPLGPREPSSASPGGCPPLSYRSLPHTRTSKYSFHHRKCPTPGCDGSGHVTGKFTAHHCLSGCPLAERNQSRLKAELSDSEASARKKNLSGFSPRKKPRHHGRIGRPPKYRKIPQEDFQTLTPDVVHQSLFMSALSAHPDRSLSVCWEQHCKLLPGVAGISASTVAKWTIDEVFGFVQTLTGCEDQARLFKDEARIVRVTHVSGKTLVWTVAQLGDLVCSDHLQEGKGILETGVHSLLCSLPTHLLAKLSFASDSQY
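Read-out is AlphaScreen signal from streptavidin donor and nickel chelate acceptor beads (10 ug/mL final each) bridging L3MBTL1 (50 nM) and biotinylated K9-monomethylated H3(1-15) peptide (75 nM), after 30 min compound exposure at room temperature.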
The depositor's hits bear a star; ? = inconclusive; . = no result given; [ ] = dose if it differs, or a comment. Shown are actives, neighbours in structure and some others; about 12% of the full set was active somewhere. Calls come from the whole dose curve; as a rule, active = well fitted curve in the direction sought with a large enough effect; inconclusive = small, poorly fitted or top-dose-only effect, or another doubt; inactive = no such curve, though single readings can be large; an effect the other way counts as inactive or inconclusive. Potency is the fitted concentration of half-maximal effect.

SMILES | Sfp inh | JMJD2A Tudor inh | G9a block | HP1b binding inh | BAZ2B block | L3MBTL1 block
CCN1CCN(S(=O)(=O)c2ccc(S(=O)(=O)NC3CC3)cc2)CC1 | 1.8% | -4.5% | 50.1µM* | 27.5% | -14.2% | .
Nc1nnnn1/N=C/c1cc(Cl)ccc1O | 12.6% | -3.4% | 14.9% | 59.1% | 1.2% | .
COc1oc(C(=O)NC2CCCCC2)c(-c2ccc(Cl)cc2)c1S(=O)(=O)c1ccccc1 | . | ? | . | -4.0% | . | .
CCN1C(=O)S/C(=C/c2ccc(Oc3ccc([N+](=O)[O-])cn3)c(OC)c2)C1=O | 11.2% | -26.5% | ? | 21.4% | 16.2% | ?
COCCn1c(=S)[nH]c2cc(C(=O)NCC3CCCO3)ccc2c1=O (stereo not given) | ? | 17.8µM* | ? | 23.7% | ? | 2.0%
CC(C)CNC(=O)[C@H](Cc1ccccc1)NC(=O)c1cccs1 | 11.2% | 7.0% | 16.8% | 50.6% | -1.3% | .
O=C1CC(=O)N(c2cccc(F)c2)N1 | 19.9% | -11.3% | 56.2µM* | 17.8% | -38.5% | 0.0%
COc1ccc(-n2c(NC(=O)c3ccco3)c(C#N)c3nc4ccccc4nc32)cc1 | 35.5µM* | -22.0%[57.1 µM] | -7.1%[59 µM] | 66.0% | 6.4% | 10.2%
O=C(Nc1ccccn1)c1cccs1 | -2.9% | ? | -2.7%[59 µM] | ? | 14.5% | .
Cc1ccccc1C1c2[nH]c3ccccc3c2CCN1Cc1cccn1-c1ncccn1 (stereo not given) | -3.3% | ? | 50.1µM* | -11.5% | 25.1µM* | ?
CC(C)C1CC(CCNCc2ccc3c(c2)OCO3)(c2ccccc2)CCO1 (stereo not given) | 8.3% | -21.7% | -5.5% | 23.6% | -5.2% | .
c1ccc2c3c(cc(N4CCOCC4)c2c1)OC1(N2CCOCC2)CCCCC1O3 (stereo not given) | 11.5% | ? | -30.1%[59 µM] | 3.9% | ? | 28.2µM*
Cc1nnnn1/C(=C\c1ccccc1)C(=O)OCC(=O)Nc1ccc(Cl)cc1F | . | -14.9% | 50.1µM* | 13.4% | -2.3% | 4.5%
COc1ncc2nc(-c3ccc(Cl)cc3)c(=O)n(C[C@H]3CCCO3)c2n1 | -5.8% | . | 1.1%[12.7 µM] | . | . | .
N#Cc1ccc(OCC(=O)NNC(=S)NC(=O)C2CC2)cc1 | . | 28.2µM* | . | 24.1% | . | 22.2%
Cc1ccc(C)c(-n2c(SCC(=O)N3CCCC3)nnc2-c2ccccn2)c1 | 9.1% | ? | 8.4%[59 µM] | 31.3% | 31.6µM* | -10.6%
Cn1c(=O)n(C)c2cc([N+](=O)[O-])c(N3CCN(C(=O)c4ccccc4)CC3)cc21 | 22.2% | -19.9% | -5.4% | 19.4% | -38.1% | -3.0%
N#C/C(=C\c1ccncc1)c1nc2ccccc2[nH]1 | 2.6% | -19.6% | ? | 41.0% | ? | -29.4%
O=C(N/N=C/c1ccccn1)c1ccccc1 | ? | ? | ? | 14.5% | -4.5% | 18.5%
O=C1NC(c2cc(Cl)cc([N+](=O)[O-])c2O)Nc2ccccc21 (stereo not given) | 11.8% | ? | . | -3.6% | 39.8µM* | 9.8%
O=C(Nc1ccccc1)c1ccc(-c2ccc([N+](=O)[O-])cc2)o1 | 50.1µM* | ? | 35.5µM* | ? | -11.4% | .
C=C(C1=CCN(S(=O)C(C)(C)C)[C@@H]1CCO)c1ccccc1 (stereo not given in full) | . | -6.2% | . | 4.1% | . | .
COc1cc(/C=N/NC(=O)CCOc2ccccc2C)cc(Br)c1O | -14.2% | 0.0%[11.4 µM] | 50.1µM* | -0.8% | -16.0% | .
CCOC(=O)c1cc(CC)sc1NC(=O)CN1CCN(C(=O)c2ccco2)CC1 | 39.8µM* | ? | ? | -14.7% | ? | .
O=[N+]([O-])c1ccc(OCCN2CCNCC2)cc1 | ? | 25.1µM* | . | ? | 50.1µM* | 16.1%
SMILES | Sfp inh | JMJD2A Tudor inh | G9a block | HP1b binding inh | BAZ2B block | L3MBTL1 block
Cc1ccc(C(=O)O)cc1NC(=S)NC(=O)c1ccc(COc2ccccc2)cc1 | 50.1µM* | ? | . | 6.9% | 50.1µM* | .
CCN(CC)CCNC(=O)c1ccc2c(c1)NC(=O)C(CS(=O)(=O)Cc1cccc(Br)c1)N2 (stereo not given) | . | -31.8% | ? | -6.2% | -36.9% | .
CC(C)C[C@H]1CN=C(Nc2ccccc2)N1CC1CCCCCC1 | . | -24.8% | -12.7%[2.33 µM] | 14.6% | 5.3% | 6.5%
CSc1ccccc1NC(=O)CN(C)C(=O)Cn1c(=O)oc2ccccc21 | . | -7.9% | 50.1µM* | -5.2% | 11.3% | 1.8%
O=c1[nH]nc(Sc2ncnc3sccc23)n1CCc1ccccc1 | 7.9% | -20.0% | 39.8µM* | 66.4% | -5.0% | 2.4%
Cn1c(CC(=O)Nc2ccccc2)cc2ccccc21 | 16.9% | -6.3% | 43.4% | 24.2% | -25.6% | -6.2%
CCCOc1ccc(Cc2nn[nH]n2)cc1 | -5.7% | -4.1% | 50.1µM* | 43.8% | -15.0% | -4.5%
O=c1cc(N2CCCCC2)c(-c2ccccc2)nn1Cc1cccc(Cl)c1 | 35.5µM* | 1.7% | 3.4% | 39.5% | -20.6% | -0.2%
CCOc1ccccc1N(CC)C(=O)Cn1ncc2c([nH]c3ccccc32)c1=O | . | 5.9% | -1.1%[59 µM] | 15.5% | 2.2% | .
CCn1nnc2cc(C(=O)Nc3ccc(C)c(Cl)c3)ccc21 | . | -14.3% | -14.3%[59 µM] | 33.1% | -10.7% | .
CCN1C(=O)C(=Cc2cccc(OC)c2Oc2ccc([N+](=O)[O-])cc2[N+](=O)[O-])SC1=S | ? | ? | 44.7µM* | ? | 25.1µM* | .
Cc1ccc(S(=O)(=O)c2nc(-c3ccco3)oc2SCC(C)C)cc1 | . | -1.4% | ? | 40.8% | -1.0% | .
COc1cc2[nH]c3c(=O)n(CCN(C(C)C)C(C)C)cnc3c2cc1OC | -19.2% | -10.4% | 79.4µM* | 41.1% | 0.6% | .
O=C(C1Cc2ccccc2CN1S(=O)(=O)c1ccc(F)cc1)N1CCOCC1 (stereo not given) | 12.7% | -13.4% | -1.5%[59 µM] | 16.3% | -4.0% | .
Cc1cc(Cl)ccc1OCC(=O)N1CCC(c2nc3ccccc3s2)CC1 | . | 3.0% | 15.0%[59 µM] | 91.6% | 5.9% | .
